In PubChem BioAssay (NCATS):
Results filed as inconclusive are left out. Calls of active or inactive are those of the source. Calls come from the whole dose curve; as a rule, active = well fitted inhibition curve with a large enough effect; inconclusive = small, poorly fitted or top-dose-only effect; inactive = flat fitted curve, though single readings scatter.

Key:
Test in all cases: qHTS profiling for inhibitors of Plasmodium falciparum proliferation (AID 504749); note: nearly all actives have a fitted effect of over 60% in size
Conditions in all cases: P. falciparum in erythrocytes, SYBR Green DNA, 72 h; series mostly up to 28.7 µM
7G8 = test system: 7G8
Summary of the method: (§1)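 Parasite proliferation within erythrocytes, 72 h exposure. Endpoint: SYBR Green I fluorescence after overnight lysis at room temperature. Controls: 0.29 uM artemisinin, DMSO.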

AA1029 = test system: AA1029
Summary of the method: as §1

AS120 = test system: AS120
Summary of the method: as §1

ATS189 = test system: ATS189
Summary of the method: as §1

ATS95 = test system: ATS95
Summary of the method: as §1

CP191 = test system: CP191
Summary of the method: as §1

CP237 = test system: CP237
Summary of the method: as §1

CP238 = test system: CP238
Summary of the method: as §1

CP247 = test system: CP247
Summary of the method: as §1

CP265 = test system: CP265
Summary of the method: as §1

CP286 = test system: CP286
Summary of the method: as §1

CP297 = test system: CP297
Summary of the method: as §1

DFO2036 = test system: DFO2036
Summary of the method: as §1

Dd2 = test system: Dd2
Summary of the method: as §1

ECU = test system: ECU
Summary of the method: as §1

P94_40 = test system: P94_40
Summary of the method: as §1

PAD = test system: PAD
Summary of the method: as §1

PC15 = test system: PC15
Summary of the method: as §1

TAB109 = test system: TAB109
Summary of the method: as §1

TAB165 = test system: TAB165
Summary of the method: as §1

Measured: Potency
Potency is the fitted concentration of half-maximal effect.

CN1CC[C@H](CN2c3ccccc3Sc3ccccc32)C1
active: 7G8 1.41 µM | AA1029 5.01 µM | AS120 12.6 µM | ATS189 11.2 µM | ATS95 12.6 µM | CP191 10 µM | CP237 6.31 µM | CP238 8.91 µM | CP247 7.94 µM | CP265 11.2 µM | CP286 12.6 µM | CP297 6.75 µM | DFO2036 12.6 µM | Dd2 3.55 µM | ECU 11.2 µM | P94_40 8.91 µM | PAD 8.91 µM | PC15 11.2 µM | TAB109 11.2 µM | TAB165 12.6 µM
